# Only some compounds are listed: those with a hit (about 3.9% of all), similar ones and a draw of the others.
# KKLEB cytotox = CF airway cell cytotoxicity counter-screen | activity change (cytotoxicity), % at 5 µM | hit rate 0.36% among 360,000 | KKLEB CF airway cells viability, ATPlite luminescence, overnight; hits give low values; cells stimulated with P. aeruginosa culture filtrate;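 active means corrected activity change at or below -50% at 5 µM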
# HIF-2a inh = inhibitors of HIF-2a. 786-0 RCC cells HIF-2a reporter, luciferase luminescence, overnight. inhibition, % at 18.8 µM. hit rate 0.72% among 360,000;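 active means inhibition of the luminescence signal of 40% or more relative to plate controls, in a single-dose primary screen at 18.75 µM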
# CF NFkB block = cystic fibrosis NF-kB activation inhibition; KKLEB NF-kB-GFP reporter, PAF-induced, GFP fluorescence overnight; inhibition, % at 5 µM; hit rate 0.86% among 360,000; AID 588850;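 active means at least 50% inhibition at 5 µM, scaled per plate between neutral and stimulator controls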;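 further: PAF is a Pseudomonas aeruginosa culture filtrate used as stimulus; plate controls were PAF-stimulated DMSO wells for no effect and unstimulated DMSO wells for full effect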
# Peg3 prom inh = Peg3 promoter activity inhibition; HeLa PEG-Prom luciferase reporter, luminescence, overnight; inhibition, % at 20 µM; hit rate 1.7% among 360,000; AID 588405;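 active means inhibition of at least 50% at 20 µM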
# TROY NFkB inh = inhibitors of TROY-dependent NF-kB signaling; Q293 LMP1-TROYcd NF-kB luciferase reporter, 4 h; inhibition, % at 10 µM; hit rate 0.98% among 360,000; AID 1347056;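 active means compounds whose plate-normalised and pattern-corrected inhibition of the luciferase reporter signal at the single screening dose is 50% or more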
# TWEAK Fn14 block = blocks TWEAK-Fn14 interaction in a reporter cell assay | TWEAK-stimulated Fn14 reporter cells, luciferase luminescence, 8 h | inhibition, % at 10 µM | hit rate 2% among 360,000 | AID 1159606; in the data active means inhibition above about 50%
# Starred values were filed as active, the others as inactive; . = not tested or not shown.
SMILES,KKLEB cytotox,HIF-2a inh,CF NFkB block,Peg3 prom inh,TROY NFkB inh,TWEAK Fn14 block
Cc1cc(C)cc(NC(=O)Nc2cccnc2)c1,7,-47,-15,-49,-9,2
O=C(N/N=C/c1c(Cl)cccc1Cl)c1n[nH]c2c1CCCC2,-2,-196,10,-173,-50,2
Cc1cc(N2CCN(C)CC2)nc2ccc(NC(=S)NCCN3CCc4ccccc4C3)cc12,-6,7,12,61*,2,-17
Cc1cc(C)cc(N(CC(=O)Nc2ccccc2)C2=NC3CS(=O)(=O)CC3S2)c1 (centres undefined),14,10,6,6,4,25
CCCCCCCCNC(C)C(O)c1ccc(SC(C)C)cc1 (centres undefined),-29,22,5,104*,18,-36
O=C(/C=C/c1ccco1)NC(=S)Nc1ccccn1,-6,-167,16,-307,-24,-9
Cc1cccc(NC(c2ccc(O)cc2)c2ccc3ccc(C)nc3c2O)n1 (centres undefined),-14,55*,46,42,8,14
CCOC(=O)CNC(=O)CSc1ncnc2c1cnn2-c1ccc(C)cc1,0,22,-1,29,-23,14
Cc1cccc(NC(=S)NNc2cccc(Cl)c2)c1,26,9,-40,29,-47,-21
Cc1nnc(C)c2c(C)n(-c3ccc4ncccc4c3)c(C)c12,1,11,8,-9,52*,1
COc1ccc(-c2csc(NC(=O)Cc3ccccc3F)n2)cc1OC,-11,-39,6,-33,30,30
COc1ccc(Nc2sc(C(=O)c3ccc(Cl)cc3)c(N)c2C(=O)Nc2ccccc2OC)cc1,-35,-18,40,26,12,-17
O=C(C[C@@H]1C/C=C/CC[C@H](Cc2ccc(F)cc2)C(=O)OC[C@@H](Cc2ccccc2)NC1=O)N[C@H](CO)Cc1ccccc1,-91*,9,62*,82*,4,1
COc1ccc(-n2nc(C(=O)NCc3cc(OC)ccc3OC)c3c4ccccc4n(C)c3c2=O)cc1,8,8,-12,22,4,-19
CC(=O)c1sc(NC(=O)C2COc3ccccc3O2)nc1C (centres undefined),0,-10,19,-78,56*,87*
COc1cc(CNc2ncnc3c2[nH]c2ccc(C)cc23)cc(OC)c1,-13,23,29,24,50*,24
CCOc1ccc(N/C=C/C(=O)c2ccccc2)c([N+](=O)[O-])c1,-58*,38,-40,41,49,86*
CCn1c(SCC(=O)Nc2ccc(NC(C)=O)cc2)nc2c([nH]c3ccccc32)c1=O,-6,19,-22,14,18,-12
COC1=C(OC)C(=O)C(CCCCCCCCCCO)=C(C)C1=O,2,5,32,-22,50*,77*
CC(C)C1C(=O)N(Cc2cn(CC3CCCCC3)nn2)CCS(=O)(=O)N1Cc1ccc(-c2ccc(F)cc2)cc1 (centres undefined),-5,7,8,47,-17,25
CN1CCN(C(c2ccccn2)c2cc(Cl)c3cccnc3c2O)CC1 (centres undefined),-32,20,22,16,-6,-12
Clc1cccc(CNCCNCc2cccc(Cl)c2)c1,-11,17,12,-6,8,-4
CCCc1[nH]nc2c1C(c1cn[nH]c1-c1ccc(F)cc1)C(C#N)=C(N)O2 (centres undefined),-7,22,29,28,28,54*
Cc1cccc(OCC(=O)N(Cc2nnc(-c3ccccc3Cl)o2)C2CC2)c1,4,3,0,3,2,-18
CS(=O)(=O)c1ccc(C(=O)OCC(=O)N2CCN(CCC3CCCCC3)CC2)cc1[N+](=O)[O-],-85*,80*,101*,97*,34,79*
SMILES,KKLEB cytotox,HIF-2a inh,CF NFkB block,Peg3 prom inh,TROY NFkB inh,TWEAK Fn14 block
CC1CN(S(=O)(=O)c2ccc(NC(=O)c3cc(-c4ccccc4O)n[nH]3)cc2)CC(C)O1 (centres undefined),5,-11,8,28,62*,37
O=C(O)CCC(=O)NNC(=O)COc1ccc2ccccc2c1Br,23,13,-12,10,-1,-4
Cc1occc1C(=O)N=Nc1c(O)n(C)c2ccccc12,0,-121,-62,-143,-61,4
C[n+]1c2n(c3ccccc31)N=C(c1ccccc1)CS2,13,11,-44,5,5,-38
Nc1nc(Cl)nc(N(c2ccccc2)c2ccccc2)n1,-9,15,0,12,-25,-14
CCCCCCN1C[C@@H](n2cc(-c3ccc(F)cc3)nn2)[C@H](O)C[C@@H]1c1ccc(OC)cc1,-2,-27,-16,61*,4,14
COc1cccc(CNc2nc3cc(-c4ccc(OC)c(OC)c4)sc3c(=O)n2C)c1,-9,-16,16,-2,41,54*
CCCCCc1cc(=O)oc2c(C(CCN3CCCC(C)C3)c3cc(OC)c(OC)c(OC)c3)c(OC)cc(OC)c12 (centres undefined),-10,11,17,101*,15,-18
CCN(C(=O)c1ccc(C(C)(C)C)cc1)c1nnc(Cn2nnc3ccccc32)s1,-11,29,4,25,40,73*
CCc1nc(N)nc(N)c1-c1ccc(N(C)Cc2ccccc2)c([N+](=O)[O-])c1,2,25,4,34,47,68*
Cc1ccc(NC(=S)N/N=C/c2c(Cl)cccc2Cl)c(C)c1,-8,-145,50*,-103,-5,7
COc1ccc2c(c1)N(C)/C(=C/c1cccc[n+]1C)S2,2,0,-54,64*,2,-4
O=C(O)c1ccc(N/N=C/c2cn(Cc3ccc(F)cc3)c3ccccc23)cc1,0,-157,13,-118,33,52*
Cc1ccc(C(=O)Nc2ncccc2S(=O)(=O)c2ccccc2)cc1,-2,-225,12,-262,-65,-19
O=C1CC(N2CCC(O)(c3ccc(Cl)cc3)CC2)C(=O)N1 (centres undefined),9,-1,-3,8,13,-12
CCOc1ccc(Nc2nc(N)c3ccccc3n2)cc1,-56*,47*,-8,58*,61*,92*
CC(=O)c1cc2c(C)c(C(=O)c3ccccc3)oc2cc1O,3,-155,-16,-172,38,55*
COc1ccccc1NC(=O)Nc1nc(C(N)C(C)C)cs1 (centres undefined),-27,-40,34,-31,12,-4
COc1ccc(CCNCc2ccc(-c3ccccc3)cc2)cc1OC,-9,9,11,87*,-12,-32
O=C1/C(=C\c2cc(Cl)c(O)c(Cl)c2)SC(=S)N1Cc1ccccc1,-31,-26,-258,45,70*,61*
CC1(C)Cc2c(sc(NC(=O)COc3ccc(Cl)cc3)c2C#N)C(C)(C)N1,-2,-3,9,8,-21,101*
O=C(NCCc1ccccc1)c1ccc2nccnc2c1,0,12,-7,29,57*,93*
O=C(COc1ccc(/C=N/NC(=O)c2cc3ccccc3o2)cc1Br)Nc1ccccc1,-51*,-234,51*,99*,40,-16
CC(=O)NCCc1ccc(C(=O)COC(=O)c2ccco2)cc1,0,-48,-30,-102,9,56*

# Compound activity as filed in PubChem BioAssay.
